Records with an inconclusive call do not appear. Calls of active or inactive are those of the source. How the source made its calls, unless noted: active means hit-call score of the fitted dose curve at least 0.9, where 1 is the maximum; inactive means score below 0.9.

Experiment [1] can be described thus: ACEA_ER_80hr: ACEA Biosciences xCELLigence Real-Time Cell Analysis on Estrogen Receptor Agonism for Proliferation (AID 2282667; active means hit-call score of the fitted dose curve at least 0.9, where 1 is the maximum). The settings on record: T47D proliferation, impedance (xCELLigence), 80 h. Put shortly:
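Real-time impedance growth kinetics of human T-47D breast cells read 80 h after dosing, gain-of-signal fitted relative to DMSO. Compounds: 1:4 serial series, top final concentration 100 uM, n = 2.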

The nature of experiment [2]: ATG_CRE_CIS: Attagene CIS-FACTORIAL HepG2 Assay for human cAMP Responsive Element (CRE) binding protein 3 (AID 2282926). The settings on record: HepG2 CRE cis-reporter, Attagene multiplexed mRNA; actives raise or lower the signal. Put shortly:
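Multiplexed transcription-unit reporters transfected into HepG2; 24 h dosing; RT-PCR/capillary electrophoresis fluorescence read-out; bidirectional fit vs DMSO.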

The target in experiment [3] is CCAAT/enhancer-binding protein beta (Homo sapiens) (UniProt P17676). Kind of experiment: ATG_C_EBP_CIS: Attagene CIS-FACTORIAL HepG2 Assay for human CCAAT/Enhancer Binding Protein (C/EBP) beta (AID 2282927). The settings on record: HepG2 Attagene cis-factorial transcription factor reporter; actives raise or lower the signal. In short, it runs like this:
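Endogenous C/EBPb-driven reporter transcripts measured in transfected human HepG2 cells at 24 h via RT-PCR and capillary electrophoresis of labelled fragments. Activity fitted in both directions relative to DMSO baseline.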

Experiment [4] can be described thus: ATG_CMV_CIS: Attagene CIS-FACTORIAL HepG2 Assay for human CMV (Internal Marker) (AID 2282928).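 Further: endpoint acts as a background internal control marker rather than a target.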 The settings on record: HepG2 CMV promoter reporter, transcription factor profiling; actives raise or lower the signal. Put shortly: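 Cell system: HepG2, transiently transfected multiple reporter units under cis promoters. Exposure: 24 h. Detection: RT-PCR, FAM labeling, HpaI digestion, capillary electrophoresis. Analysis: bidirectional, DMSO baseline.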

The nature of experiment [5]: ATG_DR4_LXR_CIS: Attagene CIS-FACTORIAL HepG2 Assay for human Liver X Receptor (LXR), DR4 submotif (AID 2282929). The settings on record: HepG2 Attagene DR4 cis-reporter, mRNA transcription; actives raise or lower the signal. In short, it runs like this: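 The endpoint is DR4-element-driven reporter transcripts after 24 h chemical exposure of transfected HepG2 cells. These were measured via RT-PCR and capillary electrophoresis, and gain or loss of signal was fitted relative to DMSO controls.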

For experiment [6], the target named is Aryl hydrocarbon receptor (Homo sapiens) (UniProt P35869). Briefly: ATG_Ahr_CIS: Attagene CIS-FACTORIAL HepG2 Assay for human Aryl Hydrocarbon Receptor (Ahr) (AID 2282930). The settings on record: HepG2 AhR cis-factorial reporter transcription; actives raise or lower the signal. Put shortly: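 Reporter mRNA levels, quantified by RT-PCR and fluorescent capillary electrophoresis, reflect endogenous AhR transcriptional activity in HepG2 cells carrying transfected cis-promoter reporter constructs. Readout at 24 h post-dose; gain or loss fitted against DMSO baseline.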
Aryl hydrocarbon receptor (Homo sapiens), sequence (P35869 whole entry, looked up): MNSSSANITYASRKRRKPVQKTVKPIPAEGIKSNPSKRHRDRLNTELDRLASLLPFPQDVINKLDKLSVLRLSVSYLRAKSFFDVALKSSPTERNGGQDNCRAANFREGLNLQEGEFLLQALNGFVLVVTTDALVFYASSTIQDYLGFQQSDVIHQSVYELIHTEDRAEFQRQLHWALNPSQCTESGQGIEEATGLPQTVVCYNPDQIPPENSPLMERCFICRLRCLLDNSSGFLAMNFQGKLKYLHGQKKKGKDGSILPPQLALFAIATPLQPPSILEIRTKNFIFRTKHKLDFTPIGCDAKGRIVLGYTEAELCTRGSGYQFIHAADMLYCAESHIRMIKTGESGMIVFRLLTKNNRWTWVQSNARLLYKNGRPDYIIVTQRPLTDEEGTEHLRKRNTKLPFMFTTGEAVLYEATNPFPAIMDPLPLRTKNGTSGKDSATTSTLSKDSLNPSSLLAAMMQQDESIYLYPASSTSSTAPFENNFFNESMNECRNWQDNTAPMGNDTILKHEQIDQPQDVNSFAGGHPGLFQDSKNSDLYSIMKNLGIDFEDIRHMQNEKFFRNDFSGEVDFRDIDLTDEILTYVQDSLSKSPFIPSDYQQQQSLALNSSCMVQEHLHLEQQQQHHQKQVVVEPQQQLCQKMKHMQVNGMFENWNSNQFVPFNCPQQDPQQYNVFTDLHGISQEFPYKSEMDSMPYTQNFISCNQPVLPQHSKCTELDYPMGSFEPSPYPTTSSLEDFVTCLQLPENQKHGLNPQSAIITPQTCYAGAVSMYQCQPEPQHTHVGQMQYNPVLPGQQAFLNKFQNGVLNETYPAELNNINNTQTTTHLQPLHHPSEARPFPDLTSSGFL

Experiment [7] in a line: ATG_AP_1_CIS: Attagene CIS-FACTORIAL HepG2 Assay for human Activator Protein 1 (AP-1) (AID 2282931). The settings on record: HepG2 Attagene cis-factorial AP-1 reporter mRNA; actives raise or lower the signal. In short, it runs like this:
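Readout is reporter transcript level from endogenous transcription factor activity, quantified by RT-PCR with fluorescent primer extension and capillary electrophoresis. Transiently transfected HepG2 cells, 24 h exposure. Curves fitted both directions versus DMSO.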

A short description of experiment [8]: ATG_AP_2_CIS: Attagene CIS-FACTORIAL HepG2 Assay for human Activator Protein 2 (AP-2) (AID 2282932). The settings on record: HepG2 AP-2 cis-reporter, Attagene transcription factor profiling; actives raise or lower the signal. Put shortly: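 Step one: transient transfection of HepG2 with reporter transcription units. Step two: 24 h chemical exposure. Step three: RNA extraction, RT-PCR, labelled fragment analysis by capillary electrophoresis; DMSO serves as baseline.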

Experiment [9] can be described thus: ATG_BRE_CIS: Attagene CIS-FACTORIAL HepG2 Assay for human Bone Morphogenetic Protein (BMP) Response Element (BRE) (AID 2282933). The settings on record: HepG2 BMP response element reporter, Attagene transcription factor profiling; actives raise or lower the signal. In short, it runs like this:
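Endogenous transcription factor activity read in transiently transfected HepG2 cells after 24 h chemical exposure. Bidirectional curve fitting against DMSO; readout is reporter transcript level by RT-PCR with capillary electrophoresis of labelled products.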

For experiment [10], the target named is Retinoic acid receptor alpha (Homo sapiens) (UniProt P10276). Kind of experiment: ATG_DR5_RAR_CIS: Attagene CIS-FACTORIAL HepG2 Assay for human Retinoic Acid Receptor Alpha (RARE), DR5 submotif (AID 2282934).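 On AC50: reporter responds to endogenous RAR alpha beta and gamma in HepG2 not RARA alone.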 The settings on record: HepG2 Attagene cis-factorial RARE DR5 reporter, mRNA; actives raise or lower the signal. In short, it runs like this:
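Reporter transcripts from a DR5-regulated unit, measured via RT-PCR plus capillary electrophoresis, reflect endogenous RAR activity in transiently transfected human HepG2 liver cells. Exposure lasted 24 h; gain or loss of signal scored against DMSO.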

Experiment [11] addresses Transcription factor E2F1 (Homo sapiens) (UniProt Q01094). Kind of experiment: ATG_E2F_CIS: Attagene CIS-FACTORIAL HepG2 Assay for human E2F Transcription Factor 1 (AID 2282935). The settings on record: HepG2 Attagene cis-reporter, E2F reporter RNA transcripts; actives raise or lower the signal. In short, it runs like this:
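Total RNA from 24 h-treated, reporter-transfected HepG2 cells undergoes DNase I treatment, oligo(dT) reverse transcription, PCR and 6-FAM primer extension before capillary electrophoresis.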

Experiment [12] in a line: ATG_E_Box_CIS: Attagene CIS-FACTORIAL HepG2 Assay for human Enhancer Box (E-box) (AID 2282936). The settings on record: HepG2 E-box cis-reporter transcription, actives raise or lower the signal. Put shortly:
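DMSO served as negative control and baseline for bidirectional fitting. Human hepatoma HepG2 cells, transiently transfected with cis-reporter constructs, were dosed 24 h; reporter mRNA read by RT-PCR and capillary electrophoresis.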

Experiment [13] in a line: ATG_M_61_CIS: Attagene CIS-FACTORIAL HepG2 Assay for M61 Transcription Factor (Internal Marker) (AID 2282937). The settings on record: HepG2 Attagene CIS-FACTORIAL M61 internal marker reporter; actives raise or lower the signal. In short, it runs like this: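 Readout is reporter mRNA by RT-PCR, fluorescent primer extension and capillary electrophoresis, with gain or loss fitted relative to DMSO. Transfected HepG2 cells carrying endogenous-TF-driven cis reporters were exposed to chemicals for 24 hours.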

Experiment [14] is described as follows: ATG_EGR_CIS: Attagene CIS-FACTORIAL HepG2 Assay for human Early Growth Response 1 (EGR1) (AID 2282938). The settings on record: HepG2 Attagene CIS-FACTORIAL EGR reporter mRNA; actives raise or lower the signal. In short, it runs like this:
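After 24 h compound exposure, RNA from reporter-transfected HepG2 cells was reverse-transcribed, PCR-amplified, fluorescently labelled and resolved by capillary electrophoresis. EGR1 reporter transcript changes, up or down, were fitted against DMSO, reflecting endogenous transcription-factor activity.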

Experiment [15] is described as follows: ATG_M_19_CIS: Attagene CIS-FACTORIAL HepG2 Assay for M19 Transcription Factor (Internal Marker) (AID 2282939). The settings on record: HepG2 Attagene CIS-FACTORIAL M19 internal marker reporter; actives raise or lower the signal. In short, it runs like this:
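Internal marker readout, fitted in both directions against DMSO, from HepG2 cells carrying transfected cis-element reporter constructs; RT-PCR and capillary electrophoresis of reporter mRNA after 24 h exposure.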

A short description of experiment [16]: ATG_ERE_CIS: Attagene CIS-FACTORIAL HepG2 Assay for Estrogen Response Element (ERE) (AID 2282940). The settings on record: HepG2 ERE cis-reporter, Attagene RNA transcript; actives raise or lower the signal. Put shortly: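 After 24 h compound treatment, RNA from transfected HepG2 cells was reverse-transcribed, reporter cDNA PCR-amplified, FAM-labelled, HpaI-cut and resolved by capillary electrophoresis. ERE-driven cis reporter transcripts reflect endogenous factors; gain or loss scored against DMSO.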

Experiment [17] in a line: ATG_Ets_CIS: Attagene CIS-FACTORIAL HepG2 Assay for human Erythroblast Transformation Specific (ETS) (AID 2282941). The settings on record: HepG2 ETS cis-reporter transcription, actives raise or lower the signal. In short, it runs like this: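 After transient cis-reporter transfection, HepG2 cells receive test chemical for 24 h. Reporter mRNA levels, measured by RT-PCR and capillary electrophoresis fluorescence, are analysed bidirectionally relative to the DMSO baseline.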

For experiment [18], the target named is Hepatocyte nuclear factor 3-beta (Homo sapiens) (UniProt Q9Y261). Kind of experiment: ATG_FoxA2_CIS: Attagene CIS-FACTORIAL HepG2 Assay for human Forkhead box A2 (FOXA2) (AID 2282942). The settings on record: HepG2 cis-reporter transcription factor activity, 24 h; actives raise or lower the signal. Put shortly:
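Endogenous transcription factor activity is captured via cis-element-driven reporter transcripts in transfected HepG2. Total RNA taken at 24 h post-dosing; labelled RT-PCR products resolved by capillary electrophoresis. Gain or loss fitted versus DMSO.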

Experiment [19] can be described thus: ATG_GATA_CIS: Attagene CIS-FACTORIAL HepG2 Assay for human GATA Binding Protein (AID 2282944). The settings on record: HepG2 GATA cis-element reporter, Attagene multiplex mRNA; actives raise or lower the signal. Put shortly:
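Reporter transcripts from a GATA cis-regulated unit, among multiplexed reporters in transfected HepG2 cells, were measured by RT-PCR with capillary electrophoresis after 24 h dosing. Induction or loss scored relative to DMSO.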

Experiment [20] is described as follows: ATG_FoxO_CIS: Attagene CIS-FACTORIAL HepG2 Assay for human Forkhead box O (FoxO) (AID 2282943). The settings on record: HepG2 Attagene cis-reporter, FoxO element, mRNA; actives raise or lower the signal. Put shortly: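 Endogenous transcription factor activity read from multiplexed cis-promoter reporter transcripts in transiently transfected HepG2, 24 h after dosing. Reporter RNA measured via RT-PCR plus capillary electrophoresis of FAM-labeled products; gain or loss relative to DMSO.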

CCAAT/enhancer-binding protein beta (Homo sapiens), sequence (P17676 whole entry, looked up, the tested form may be a part): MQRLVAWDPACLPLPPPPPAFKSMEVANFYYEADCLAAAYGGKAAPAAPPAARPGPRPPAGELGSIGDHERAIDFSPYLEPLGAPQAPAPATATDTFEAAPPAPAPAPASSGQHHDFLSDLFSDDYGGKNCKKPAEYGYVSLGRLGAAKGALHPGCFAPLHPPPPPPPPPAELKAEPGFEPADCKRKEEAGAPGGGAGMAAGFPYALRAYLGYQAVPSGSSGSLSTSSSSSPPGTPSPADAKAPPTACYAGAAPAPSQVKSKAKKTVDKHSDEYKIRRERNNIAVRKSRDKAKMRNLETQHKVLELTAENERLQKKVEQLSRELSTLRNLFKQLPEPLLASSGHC
Retinoic acid receptor alpha (Homo sapiens), sequence (P10276 whole entry, looked up): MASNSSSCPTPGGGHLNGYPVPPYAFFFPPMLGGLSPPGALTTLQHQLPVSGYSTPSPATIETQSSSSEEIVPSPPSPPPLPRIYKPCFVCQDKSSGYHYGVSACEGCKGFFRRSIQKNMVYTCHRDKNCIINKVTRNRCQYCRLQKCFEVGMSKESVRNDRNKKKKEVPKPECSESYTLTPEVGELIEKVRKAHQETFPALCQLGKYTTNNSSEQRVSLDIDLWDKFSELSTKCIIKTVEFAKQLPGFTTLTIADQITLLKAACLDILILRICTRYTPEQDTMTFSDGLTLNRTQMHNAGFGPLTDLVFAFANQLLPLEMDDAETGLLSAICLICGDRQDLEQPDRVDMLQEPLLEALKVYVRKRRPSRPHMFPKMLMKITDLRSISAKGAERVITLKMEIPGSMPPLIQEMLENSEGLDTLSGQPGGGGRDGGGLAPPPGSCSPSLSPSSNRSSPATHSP
Transcription factor E2F1 (Homo sapiens), sequence (Q01094 whole entry, looked up): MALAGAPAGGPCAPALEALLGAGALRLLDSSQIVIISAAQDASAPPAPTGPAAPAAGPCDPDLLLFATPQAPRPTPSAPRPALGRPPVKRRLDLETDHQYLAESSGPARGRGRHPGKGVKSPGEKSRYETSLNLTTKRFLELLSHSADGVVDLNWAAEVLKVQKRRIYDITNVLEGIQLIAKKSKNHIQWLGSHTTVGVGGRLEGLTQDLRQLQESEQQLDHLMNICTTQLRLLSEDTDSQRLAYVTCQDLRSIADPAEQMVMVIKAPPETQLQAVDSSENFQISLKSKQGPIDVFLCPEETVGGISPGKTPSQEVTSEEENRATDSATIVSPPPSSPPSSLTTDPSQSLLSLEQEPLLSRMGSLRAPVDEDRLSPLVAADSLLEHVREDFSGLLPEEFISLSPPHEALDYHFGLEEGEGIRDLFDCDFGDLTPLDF
Hepatocyte nuclear factor 3-beta (Homo sapiens), sequence (Q9Y261 whole entry, looked up): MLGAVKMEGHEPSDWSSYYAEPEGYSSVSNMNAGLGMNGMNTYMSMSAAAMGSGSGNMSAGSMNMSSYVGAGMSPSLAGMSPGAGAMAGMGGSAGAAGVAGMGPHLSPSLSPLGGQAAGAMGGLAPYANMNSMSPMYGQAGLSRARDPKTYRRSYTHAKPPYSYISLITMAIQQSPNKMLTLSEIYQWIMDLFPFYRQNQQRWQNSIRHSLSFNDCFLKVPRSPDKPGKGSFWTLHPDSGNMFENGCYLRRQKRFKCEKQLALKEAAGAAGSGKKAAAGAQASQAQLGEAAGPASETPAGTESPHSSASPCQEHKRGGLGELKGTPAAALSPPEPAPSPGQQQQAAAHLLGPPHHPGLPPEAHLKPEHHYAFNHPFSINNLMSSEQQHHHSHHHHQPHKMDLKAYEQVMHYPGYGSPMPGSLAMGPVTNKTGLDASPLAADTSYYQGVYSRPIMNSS

With `CCCCCCCCCCCCCc1ccccc1`, the compound was classed as inactive in experiment [1], in [2], in [3], in [4], in [5] and in experiment [6]. In addition, the outcome in experiment [7], in experiment [8], in [9], in experiment [10], in experiment [11] and in [12] was inactive. Moreover, the result in [13], in [14], in experiment [15], in experiment [16], in experiment [17] and in [18] was inactive. Besides, in experiment [19], the result was inactive.

The term AC50 denotes the midpoint of the concentration-response curve, whichever way the signal moves. For `Cc1cc(C)c(C=O)c(C)c1`, the call in experiment [1], in experiment [2], in experiment [3], in [4], in experiment [5] and in [6] was inactive. The compound was called inactive in experiment [7], in experiment [8], in experiment [9], in experiment [11], in experiment [12] and in experiment [13]. Also, the result in experiment [14], in experiment [15], in [16], in experiment [17], in experiment [18] and in experiment [19] was inactive. Besides, the half-maximal activity concentration (AC50) in experiment [10] was 3.85 µM (active).

For `CC(CC=O)CC(C)(C)C` (stereo unspecified), the compound was called inactive in experiment [1], in [2], in experiment [3], in [4], in [5] and in [6]. The call in experiment [7], in experiment [8], in experiment [9], in [10], in [11] and in [12] was inactive. Moreover, the call in [13], in experiment [14], in [15], in experiment [16], in [17] and in [18] was inactive. The result in experiment [19] was inactive.

Regarding `CCc1occc(=O)c1O`, the result in experiment [1], in experiment [2], in [3], in experiment [4], in experiment [5] and in experiment [7] was inactive. Besides, the compound was called inactive in experiment [8], in [9], in [10], in experiment [11], in experiment [12] and in [13]. The call in [14], in experiment [15], in experiment [16], in experiment [18], in experiment [20] and in [19] was inactive. In addition, the AC50 in [6] is 65.6 µM (active).

The record behind these values is PubChem BioAssay (EPA / NIEHS).
